Test results from ChEMBL document CHEMBL3988442, “University of Dundee, Small-Polar-MMV Screening Library” (2021).
For some of these results: Potency and affinity values are given separately.

Columns and labels:
Design in all cases: scale not given: direction of the effect not stated beside the values
[1] = biological target: Protein translocase subunit SecA (Escherichia coli (strain K12)) (UniProt P10408); experiment: Assay to Identify E. coli SecA ATPase Inhibitors; format: functional; conditions: 30 µM
[2] = biological target: T1, Ubiquitin-activating enzyme e1, putative (Leishmania donovani (strain BPK282A1)) (UniProt E9BSI1); experiment: Leishmania donovani Ubiquitin Activating Enzyme (LdE1); format: functional; conditions: 30 µM
T1 sequence (whole entry): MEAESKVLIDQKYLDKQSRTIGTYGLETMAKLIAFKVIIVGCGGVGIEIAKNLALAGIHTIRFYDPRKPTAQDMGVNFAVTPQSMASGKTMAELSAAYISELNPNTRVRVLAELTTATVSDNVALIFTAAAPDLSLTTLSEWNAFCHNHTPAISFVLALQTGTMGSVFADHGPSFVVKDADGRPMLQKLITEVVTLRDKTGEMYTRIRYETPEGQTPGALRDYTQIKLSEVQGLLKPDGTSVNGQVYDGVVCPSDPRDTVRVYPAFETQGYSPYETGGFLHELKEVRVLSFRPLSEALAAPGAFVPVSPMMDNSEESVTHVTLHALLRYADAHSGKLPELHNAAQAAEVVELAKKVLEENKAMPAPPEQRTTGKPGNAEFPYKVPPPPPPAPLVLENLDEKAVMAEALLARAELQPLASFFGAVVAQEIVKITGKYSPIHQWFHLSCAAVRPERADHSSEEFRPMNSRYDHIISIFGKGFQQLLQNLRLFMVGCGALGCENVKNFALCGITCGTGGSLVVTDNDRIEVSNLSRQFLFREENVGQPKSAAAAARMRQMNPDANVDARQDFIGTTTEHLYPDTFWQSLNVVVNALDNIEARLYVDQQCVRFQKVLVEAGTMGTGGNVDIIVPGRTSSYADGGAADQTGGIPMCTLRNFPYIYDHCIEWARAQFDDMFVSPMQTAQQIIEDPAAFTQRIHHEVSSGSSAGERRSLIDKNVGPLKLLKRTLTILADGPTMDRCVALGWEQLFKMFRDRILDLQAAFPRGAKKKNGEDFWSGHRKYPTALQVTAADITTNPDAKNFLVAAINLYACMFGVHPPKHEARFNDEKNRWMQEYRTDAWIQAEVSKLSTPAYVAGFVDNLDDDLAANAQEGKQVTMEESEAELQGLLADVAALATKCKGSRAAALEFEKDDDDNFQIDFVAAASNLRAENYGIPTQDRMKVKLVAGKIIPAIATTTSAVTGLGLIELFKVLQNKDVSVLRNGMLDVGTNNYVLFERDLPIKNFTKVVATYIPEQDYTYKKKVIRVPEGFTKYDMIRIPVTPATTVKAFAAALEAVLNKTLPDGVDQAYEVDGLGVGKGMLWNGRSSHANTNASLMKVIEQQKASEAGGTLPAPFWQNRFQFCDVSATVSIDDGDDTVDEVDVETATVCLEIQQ

[3] = biological target: AMP-activated protein kinase, AMPK (Homo sapiens) (UniProt P54646+O43741+P54619+Q9UGJ0+Q9Y478+Q13131+Q9UGI9); experiment: AMP-dependent Kinase enzyme assay. An in vitro enzyme assay that detects ADP turnover that is directly proportional to AMPK activity. This uses naive AMPK that is activated during the assay with MK-8722; format: functional; conditions: 30 µM
[4] = biological target: Sialic acid-binding Ig-like lectin 9 (Homo sapiens) (UniProt Q9Y336); experiment: Hs-Siglec9 ALPHAscreen SOP 20170721; conditions: 10 µM
[5] = system: Trypanosoma cruzi; experiment: Trypanosoma cruzi phosphomannomutase and mannose-1-phosphate guanylyltransferase assay; format: functional; conditions: 10 µM
[6] = biological target: T2, Arginase-2, mitochondrial (Homo sapiens) (UniProt P78540); experiment: in vitro enzyme assay to detect the production of urea directly proportional to the activity of Arginase II; format: functional; conditions: 33.3 µM; further: in the data most compounds retested in dose-response had high values
T2 sequence (whole entry): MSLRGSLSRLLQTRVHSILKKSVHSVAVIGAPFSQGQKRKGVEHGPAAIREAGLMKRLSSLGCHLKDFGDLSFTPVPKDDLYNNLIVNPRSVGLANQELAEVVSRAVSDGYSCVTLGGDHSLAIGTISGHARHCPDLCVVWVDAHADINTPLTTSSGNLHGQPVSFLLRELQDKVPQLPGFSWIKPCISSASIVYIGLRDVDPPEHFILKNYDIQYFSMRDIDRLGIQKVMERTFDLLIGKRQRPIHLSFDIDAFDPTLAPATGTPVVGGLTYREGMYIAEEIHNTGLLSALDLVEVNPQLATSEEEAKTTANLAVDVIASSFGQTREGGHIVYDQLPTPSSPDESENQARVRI

[7] = biological target: T3, Proteasome subunit beta (Trypanosoma cruzi) (UniProt O96673); experiment: Trypanosoma cruzi proteasome chymotrypsin-like activity (TcProtChymo) assay.; further: in the data most compounds retested in dose-response had high values; format: functional; conditions: 9.37 µM
T3 sequence (whole entry): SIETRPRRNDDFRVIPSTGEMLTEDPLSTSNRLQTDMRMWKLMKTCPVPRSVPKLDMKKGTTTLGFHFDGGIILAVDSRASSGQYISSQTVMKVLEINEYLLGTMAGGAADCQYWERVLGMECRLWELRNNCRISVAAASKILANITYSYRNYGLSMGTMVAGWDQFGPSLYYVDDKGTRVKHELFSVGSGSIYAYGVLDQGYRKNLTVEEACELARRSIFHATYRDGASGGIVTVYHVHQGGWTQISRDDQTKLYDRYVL

[8] = species on record: Homo sapiens; experiment: To identify inhibition of the IFN signalling (Jak-Stat) pathway via expression of an eGFP reporter gene under the control of an IFN-stimulated response element (ISRE) containing MxA promoter.; format: functional; conditions: 30 µM
[9] = biological target: T4, Tyrosyl-tRNA synthetase, putative (Trypanosoma cruzi (strain CL Brener)) (UniProt Q4DSP6); experiment: Trypanosoma cruzi tyrosyl tRNA synthetase (TcYRS) _High Tyrosine SOP; format: functional; conditions: 30 µM; further: in the data most compounds retested in dose-response had high values
T4 sequence (whole entry): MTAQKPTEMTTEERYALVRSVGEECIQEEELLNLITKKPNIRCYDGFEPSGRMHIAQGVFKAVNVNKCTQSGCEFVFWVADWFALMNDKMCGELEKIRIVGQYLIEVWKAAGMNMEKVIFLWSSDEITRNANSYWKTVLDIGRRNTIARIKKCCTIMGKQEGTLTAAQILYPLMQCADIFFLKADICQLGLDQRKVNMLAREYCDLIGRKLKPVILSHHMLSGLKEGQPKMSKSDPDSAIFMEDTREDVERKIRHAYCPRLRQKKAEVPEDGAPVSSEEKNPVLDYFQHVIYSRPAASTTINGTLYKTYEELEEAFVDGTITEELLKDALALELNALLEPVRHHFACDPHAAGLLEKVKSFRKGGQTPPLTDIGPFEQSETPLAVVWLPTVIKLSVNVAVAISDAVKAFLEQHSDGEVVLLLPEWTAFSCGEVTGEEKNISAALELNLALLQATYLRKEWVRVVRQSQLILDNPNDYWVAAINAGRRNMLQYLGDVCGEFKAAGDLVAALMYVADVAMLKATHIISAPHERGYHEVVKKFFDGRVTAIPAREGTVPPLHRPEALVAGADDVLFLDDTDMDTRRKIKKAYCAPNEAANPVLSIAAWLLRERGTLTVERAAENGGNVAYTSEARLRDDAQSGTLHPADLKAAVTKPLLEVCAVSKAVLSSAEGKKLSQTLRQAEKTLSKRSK

[10] = biological target: T4, Tyrosyl-tRNA synthetase, putative (Trypanosoma cruzi (strain CL Brener)); experiment: Trypanosoma cruzi tyrosyl tRNA synthetase (TcYRS) SOP; format: functional; conditions: 30 µM
[11] = biological target: Chromo domain-containing protein 1 (Saccharomyces cerevisiae (strain ATCC 204508 / S288c) (Baker's yeast)) (UniProt P32657); experiment: ScCHD-1 Enzyme Inhibition Assay; format: functional; conditions: 30 µM; further: in the data most compounds retested in dose-response had high values
Sequence of Chromo domain-containing protein 1 (Saccharomyces cerevisiae (strain ATCC 204508 / S288c) (Baker's yeast)) (P32657 whole entry, the tested form may be a part): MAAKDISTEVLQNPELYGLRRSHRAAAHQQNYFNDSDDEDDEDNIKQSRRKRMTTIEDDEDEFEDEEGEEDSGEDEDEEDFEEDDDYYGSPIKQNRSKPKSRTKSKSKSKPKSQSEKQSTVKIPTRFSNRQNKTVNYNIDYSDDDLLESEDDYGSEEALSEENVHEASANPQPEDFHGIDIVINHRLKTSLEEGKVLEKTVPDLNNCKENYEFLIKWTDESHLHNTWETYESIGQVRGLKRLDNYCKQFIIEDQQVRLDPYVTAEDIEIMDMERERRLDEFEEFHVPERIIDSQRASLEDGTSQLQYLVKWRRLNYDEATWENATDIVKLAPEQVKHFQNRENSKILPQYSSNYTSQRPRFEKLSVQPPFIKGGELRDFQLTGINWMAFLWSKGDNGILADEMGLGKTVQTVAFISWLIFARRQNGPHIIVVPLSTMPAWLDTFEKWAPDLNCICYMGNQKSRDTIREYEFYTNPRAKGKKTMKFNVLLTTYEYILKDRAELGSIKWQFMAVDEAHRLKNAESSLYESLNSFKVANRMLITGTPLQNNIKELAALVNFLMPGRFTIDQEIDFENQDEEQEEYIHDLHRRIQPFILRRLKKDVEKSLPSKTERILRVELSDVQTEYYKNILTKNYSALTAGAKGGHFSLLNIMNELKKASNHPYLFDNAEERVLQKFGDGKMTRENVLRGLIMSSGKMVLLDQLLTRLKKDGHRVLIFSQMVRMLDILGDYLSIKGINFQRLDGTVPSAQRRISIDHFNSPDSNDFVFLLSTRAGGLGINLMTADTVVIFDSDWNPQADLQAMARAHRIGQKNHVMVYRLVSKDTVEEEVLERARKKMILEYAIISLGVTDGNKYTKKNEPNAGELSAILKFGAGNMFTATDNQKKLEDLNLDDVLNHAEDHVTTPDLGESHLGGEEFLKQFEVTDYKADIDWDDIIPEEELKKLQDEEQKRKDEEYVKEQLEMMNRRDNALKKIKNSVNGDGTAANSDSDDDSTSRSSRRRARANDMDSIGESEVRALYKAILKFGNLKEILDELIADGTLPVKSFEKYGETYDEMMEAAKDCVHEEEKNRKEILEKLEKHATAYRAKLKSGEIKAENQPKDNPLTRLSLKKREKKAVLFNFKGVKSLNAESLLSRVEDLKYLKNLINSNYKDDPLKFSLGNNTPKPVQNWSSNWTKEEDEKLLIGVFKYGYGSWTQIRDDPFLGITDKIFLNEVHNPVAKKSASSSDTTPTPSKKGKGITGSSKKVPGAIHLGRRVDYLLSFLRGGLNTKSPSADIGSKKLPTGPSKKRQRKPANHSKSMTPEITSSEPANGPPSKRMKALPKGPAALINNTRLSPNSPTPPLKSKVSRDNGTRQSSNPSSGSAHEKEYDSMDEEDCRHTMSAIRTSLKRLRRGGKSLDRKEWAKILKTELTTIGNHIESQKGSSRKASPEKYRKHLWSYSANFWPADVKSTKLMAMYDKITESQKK

Sequence of Sialic acid-binding Ig-like lectin 9 (Homo sapiens) (Q9Y336 whole entry): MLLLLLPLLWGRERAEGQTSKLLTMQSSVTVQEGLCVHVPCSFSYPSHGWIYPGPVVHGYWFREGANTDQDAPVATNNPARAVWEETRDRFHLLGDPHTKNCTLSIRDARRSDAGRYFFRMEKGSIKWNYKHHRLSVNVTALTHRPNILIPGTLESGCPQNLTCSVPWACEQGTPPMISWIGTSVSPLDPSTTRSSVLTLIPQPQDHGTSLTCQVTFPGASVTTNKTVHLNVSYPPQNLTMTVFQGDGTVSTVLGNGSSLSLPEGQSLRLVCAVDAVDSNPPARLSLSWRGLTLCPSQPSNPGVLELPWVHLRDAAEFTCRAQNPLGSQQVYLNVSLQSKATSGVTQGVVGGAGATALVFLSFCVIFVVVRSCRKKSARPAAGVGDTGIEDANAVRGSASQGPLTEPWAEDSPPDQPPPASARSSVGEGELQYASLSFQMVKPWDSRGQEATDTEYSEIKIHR
Sequence of Protein translocase subunit SecA (Escherichia coli (strain K12)) (P10408 whole entry): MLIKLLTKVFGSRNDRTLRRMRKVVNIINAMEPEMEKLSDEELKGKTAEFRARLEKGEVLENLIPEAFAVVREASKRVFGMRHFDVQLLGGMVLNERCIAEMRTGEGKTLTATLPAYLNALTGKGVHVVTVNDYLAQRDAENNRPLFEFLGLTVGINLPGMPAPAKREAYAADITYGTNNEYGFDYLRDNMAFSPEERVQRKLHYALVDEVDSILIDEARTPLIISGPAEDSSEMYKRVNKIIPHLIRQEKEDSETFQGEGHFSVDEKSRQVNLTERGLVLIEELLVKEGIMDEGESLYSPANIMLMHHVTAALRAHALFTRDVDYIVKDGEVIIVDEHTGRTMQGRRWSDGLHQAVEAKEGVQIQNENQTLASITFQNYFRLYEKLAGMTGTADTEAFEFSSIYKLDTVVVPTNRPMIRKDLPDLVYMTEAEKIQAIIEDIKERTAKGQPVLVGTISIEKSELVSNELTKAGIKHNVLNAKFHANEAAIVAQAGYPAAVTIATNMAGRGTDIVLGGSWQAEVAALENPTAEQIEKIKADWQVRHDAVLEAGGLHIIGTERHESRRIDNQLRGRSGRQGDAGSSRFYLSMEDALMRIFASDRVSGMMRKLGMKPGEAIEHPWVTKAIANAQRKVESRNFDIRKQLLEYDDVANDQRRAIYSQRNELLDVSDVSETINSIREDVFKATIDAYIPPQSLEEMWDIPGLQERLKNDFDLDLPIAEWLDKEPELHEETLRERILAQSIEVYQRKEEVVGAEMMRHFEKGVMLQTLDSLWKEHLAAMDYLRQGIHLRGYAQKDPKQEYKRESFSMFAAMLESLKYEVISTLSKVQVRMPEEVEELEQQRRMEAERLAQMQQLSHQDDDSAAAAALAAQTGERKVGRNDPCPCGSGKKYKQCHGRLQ

SMILES	Percent Effect [1] [%]	Percent Effect [2] [%]	Percent Effect [3] [%]	Percent Effect [4] [%]	Percent Effect [5] [%]	Percent Effect [6] [%]	Percent Effect [7] [%]	Percent Effect [8] [%]	Percent Effect [9] [%]	Percent Effect [10] [%]	Percent Effect [11] [%]
CC(C)c1nc(C2CCCN2CCCc2nc3ccccc3o2)no1 (stereo unspecified)	-2.74	-8.11	-9.61	9.51	1.42	-6.81	-1.62	5.36	2.46	-6.17	0.486
Cc1nc(C)n(C2CCCN(C(=O)CCCOc3ccccc3)C2)n1 (stereo unspecified)	-1.32	0	6.84	4.93	1.5	-2.85	-1.18	-22.8	2.91	9.76	-5.8
Cc1cc(C(=O)N2C[C@@H]3COC[C@]3(COCc3cccnc3)C2)no1	-2.45	33.8	4.4	-2.26	-3.45	3.23	7.31	4.17	-2.12	8.97	-5.95
CC(Cc1ccco1)NC(=O)Nc1cnn(CC(N)=O)c1 (stereo unspecified)	1.02	6.33	5.31	0.769	-6.67	2.8	11	9.49	4.17	7.59	-2.83
COCC1CN(C(=O)c2cccn2C)Cc2nccn2C1 (stereo unspecified)	-0.683	10.7	12.7	-7.24	-5.32	1.63	13.8	10.6	2.13	11.5	-4.6
CCNC(=O)N(C)C(c1cccc(F)c1)c1ccccn1 (stereo unspecified)	-4.06	2.6	8.62	13	5.43	-2.49	9.46	21.3	7.77	21.9	-6.09
CCCn1cc(C(=O)N(C)Cc2nc(-c3ccccn3)no2)c(C)n1	-2.06	5.33	-2.74	4.11	-2.43	4.69	18.8	17	6.01	13.6	-5.18
COc1cccc([C@@H]2CN(C(=O)c3ccc(C)cc3O)C[C@H]2C(=O)O)c1	-3.46	21.6	-1.7	25.8	4.59	40.9	15.9	1.8	3.23	18.5	-5.84
CC(C)(C)c1ncc2c(n1)CN(C(=O)c1ccncc1)C2	-2.88	5.48	-0.32	6.45	-3.57	-3.19	17.7	-6.92	9.38	16.1	-0.422
CCOc1cc(C(=O)N2CCCC(c3noc(C)n3)C2)ccn1 (stereo unspecified)	-5.03	10.5	-4.05	13.6	-2.15	-1.08	2.12	-18.5	5.42	11.1	-2.64
CCn1cc(NC(=O)NC2CCCc3c2cnn3CCO)cn1 (stereo unspecified)	-1.35	5.33	-2.07	4.11	-1.07	1.56	9.77	4.28	4.92	11.1	-14.2
